Source: PubChem (National Center for Advancing Translational Sciences (NCATS))
Cycloheximide cs: Cycloheximide Counterscreen for Small Molecule Inhibitors of Shiga Toxin | cell reporter, cycloheximide protein synthesis inhibition counterscreen | max response, % | actives 12% (n = 300,000) | AID 2314, 2010; in the data active = max response mostly above about 13%, no sharp cut-off; inactive = mostly below about 14%; also: read at 38.3 µM for the half of the compounds with a filed dose
Shiga toxin inh: A qHTS for Small Molecule Inhibitors of Shiga Toxin. Vero cells, Shiga toxin protein synthesis inhibition reporter. inhibition, % at 38.7 µM. actives 9.2% (n = 290,000); in the data active = inhibition mostly above about 28%, no sharp cut-off; inactive = mostly below about 43%
Pf growth 48h: Primary qHTS for delayed death inhibitors of the malarial parasite plastid, 48 hour incubation. P. falciparum luciferase growth in erythrocytes, 48 h. Potency, µM (series often up to 28.7 µM), most hits filed as inhibitors. actives 5.9% (n = 310,000). AID 504832, 2011
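First compound was added to culture medium, then infected red cells at 0.1% parasitemia and 2% hematocrit (final). After incubation at 37 C under 5% CO2, luciferase detection reagent was dispensed and light output recorded.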
Pf growth 96h: Primary qHTS for delayed death inhibitors of the malarial parasite plastid, 96 hour incubation; P. falciparum luciferase reporter growth, 96 h; Potency, µM (titrated, usually from 28.7 µM), hits mostly inhibitors; actives 6.9% (n = 320,000); AID 504834, 2011
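Infected RBCs, 2% Hct / 0.05% parasitemia final; luciferase-reporter P. falciparum; cpd 96 h, 37 C, 5% CO2; luciferase detection reagent; luminescence.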
Of the large screens only hits and unclear results are named; the others gave an inactive call. Hits are enriched below; roughly 21% of the tested compounds scored in any of these assays. Unless noted, calls follow the shape of the dose curve; as a rule, active = well fitted inhibition curve with a large enough effect; inconclusive = small, poorly fitted or top-dose-only effect, or another doubt; inactive = no such curve, though single readings can be large or run the other way.

O=C(OCC(=O)N1CCCCCC1)c1ccccc1Br	none (no result: Cycloheximide cs, Shiga toxin inh)
CCN(CC)c1ccc(/C=N/NC(=O)Cc2ccc(OC)c(OC)c2)cc1	Pf growth 48h inconclusive
COc1ccc2c(c1O)C(=O)c1ccccc1C2=O	none
O=C(N/N=C/c1ccc2c(c1)OCCO2)c1ccncc1	none
COc1ccccc1OCC(=O)N/N=C/c1c(O)ccc2ccccc12	Pf growth 48h 2.6µM, Pf growth 96h inconclusive
O=C(CCCc1ccccc1)NCCS(=O)(=O)N1CCN(c2ccccc2F)CC1	none (no result: Cycloheximide cs, Shiga toxin inh)
C/C(=N/NS(=O)(=O)c1ccc(C)cc1)c1c[nH]c2ccccc12	Pf growth 96h 1.3µM
COc1ccc(CN2C(=O)c3cccnc3C2=O)cc1S(=O)(=O)NC1CCCCC1	Pf growth 96h 13.1µM
COc1cccc(/C=N/c2nc3ccccc3n2C)c1O	Cycloheximide cs 20
CCc1ccc(N2C(=O)CC(NNc3nc4ccccc4s3)C2=O)cc1 (stereo not drawn)	Pf growth 96h inconclusive
O=C(Nc1nc(-c2cccs2)cs1)c1ccco1	Cycloheximide cs 37.4, Shiga toxin inh 90.6
C[N+]1(C)[C@@H]2CC(OC(=O)C(O)(c3cccs3)c3cccs3)C[C@H]1[C@@H]1O[C@@H]12 (stereo partly drawn)	Pf growth 48h inconclusive (no result: Cycloheximide cs, Shiga toxin inh)
CN(CCOc1ccc(-c2ccn(S(=O)(=O)c3c(Cl)cccc3Cl)n2)cc1)c1ccccn1	Pf growth 48h inconclusive, Pf growth 96h 2.6µM
Cn1cc(C(=O)N2CCN(c3ccccc3)CC2)c(=O)c2cc(S(=O)(=O)N3CCOCC3)ccc21	Pf growth 96h inconclusive
Cc1ccnc(NC(=O)Nc2ccc3c(c2)N(C)C(=O)CS3)c1	Cycloheximide cs 82.8, Shiga toxin inh 155.8, Pf growth 96h 13.1µM
NNC(=O)c1ncoc1-c1ccc(Cl)cc1	none
CC(C)Cn1c(CN2CCN(C(=O)c3ccco3)CC2)nc2c1c(=O)n(C)c(=O)n2C	none
O=C(CSc1ccc([N+](=O)[O-])cn1)Nc1ccc2c(c1)OCCO2	Cycloheximide cs 17.3
CCOc1ccc(NC(=O)CCc2nnc3ccc(N4CCC(C)CC4)nn23)cc1	Pf growth 48h 9.3µM, Pf growth 96h inconclusive
Cc1ccc(C)c(Cn2c3ccccc3c3cnn(CC(=O)NCCCN4CCCCC4)c(=O)c32)c1	Pf growth 48h inconclusive
O=C(Nc1cccc(NC(=O)C2CCCO2)c1)C1CCCO1 (stereo not drawn)	none
O=C(Nc1nccs1)c1ccc(-c2ccc(F)cc2)o1	Cycloheximide cs 40.9, Shiga toxin inh 94.8
CC(C)n1cc(/C=N/NC(=O)COc2cccc3cccnc23)c2ccccc21	Pf growth 48h inconclusive, Pf growth 96h 8.3µM
CC(=O)N(c1ccc(C)cc1)S(=O)(=O)c1ccc(Cl)cc1	none
COCCn1c(-c2cccc(Br)c2)nc2c(c(=O)c3ccccc3n2C)c1=O	Pf growth 48h inconclusive, Pf growth 96h inconclusive
COc1ccc(-c2nc(N)n[nH]2)cc1OC	none (no result: Pf growth 96h)
CCN1C/C(=C/c2ccc(N3CCOCC3)cc2)C(=O)/C(=C/c2ccc(N3CCOCC3)cc2)C1	Cycloheximide cs 25.6, Shiga toxin inh 35.6, Pf growth 48h 7.38µM, Pf growth 96h 4.15µM
Cc1c(C(=O)NCc2cccs2)oc2ccc(S(=O)(=O)N3CCOCC3)cc12	Pf growth 48h inconclusive
Cc1ccc(NC(=O)c2ccc3ccccc3n2)cc1S(=O)(=O)N(C)C	Cycloheximide cs 26.5, Shiga toxin inh 78.6
O=C(N/N=C/c1ccc(Cl)cc1)c1ccc2c(c1)OCO2	Cycloheximide cs 51, Shiga toxin inh 90
O=C(CN1CCOCC1)NCc1cc([N+](=O)[O-])ccc1O	Pf growth 96h inconclusive (no result: Shiga toxin inh)
CCOC(=O)[C@H]1[C@H]2COc3ccc(Cl)cc3[C@@H]2N2C(=O)c3cc(Cl)ccc3NC(=O)[C@@]12C	Pf growth 48h inconclusive, Pf growth 96h 10.4µM (no result: Cycloheximide cs, Shiga toxin inh)
O=C(O)C1C2CCC(O2)C1C(=O)Nc1ccc(OC(F)F)cc1 (stereo not drawn)	Pf growth 96h inconclusive
C/C(=N/NC(=O)c1ccc(C)s1)c1cccc(NC(=O)c2ccoc2C)c1	Cycloheximide cs 32.3
O=C(O)c1ccc2c(=O)n3c(nc2c1)/C(=C/c1ccccc1OC(F)F)CC3	none
CC1CC(C)CN(C(=O)CSCC(=O)Nc2nc(-c3cccs3)cs2)C1 (stereo not drawn)	none
CCOC(=O)N1CCN(CCC(=O)Nc2ccccc2OC)CC1	Pf growth 96h 13.1µM
CCCc1nc(SCC(=O)Nc2nnc(CC)s2)c2c(=O)n(C)c(=O)n(C)c2n1	none
CN(Cc1ccccc1)c1ncc(C=O)s1	none
Cc1ccc(S(=O)(=O)NC(C(=O)OCC(=O)NC2CCS(=O)(=O)C2)C(C)C)cc1 (stereo not drawn)	Pf growth 96h 10.4µM
Cc1ccc(-c2nn(Cc3ccccc3)cc2C=O)cc1C	Cycloheximide cs 49, Shiga toxin inh active
CCOC(=O)c1nnn(-c2nonc2N)c1CSc1nnc(N)s1	Pf growth 96h inconclusive
CC(=O)c1cnc(Nc2ccc(C)cc2)s1	Cycloheximide cs 30, Shiga toxin inh 45
CCCCC(=O)Nc1ccc2oc(-c3ccncc3)nc2c1	Cycloheximide cs 13.1, Shiga toxin inh 39.4
CCOC(=O)c1ccccc1NC(=O)C1CCN(c2ncnc3sc(C)c(C)c23)CC1	Pf growth 48h 10.4µM (no result: Cycloheximide cs, Shiga toxin inh)
Cc1ccc(NC(=S)N2CCN(c3ccccn3)CC2)cc1C	none
Nc1nonc1-c1noc(N2CCCCC2)n1	Cycloheximide cs 29.8, Shiga toxin inh 79.9
CC1(C)CC(=O)C=C(Nc2ccc(C(=O)O)c(O)c2)C1	Pf growth 96h inconclusive
COc1cccc(N(CC(=O)NC(C)c2ccccc2)S(C)(=O)=O)c1 (stereo not drawn)	none
O=C(NCc1ccccc1)c1cccc(COc2ccc(Cl)cc2)c1	Cycloheximide cs 130.5, Shiga toxin inh 199.5
CC(=O)Nc1ccc(N/C=C(\C=O)c2nc3ccccc3o2)cc1	Pf growth 96h inconclusive
O=C(Nc1nccs1)c1ccc2ccccc2c1	Cycloheximide cs 51.8, Shiga toxin inh 78.9
O=C(OC1CCOC1=O)c1ccc(Cl)c(S(=O)(=O)N2CCOCC2)c1 (stereo not drawn)	none (no result: Cycloheximide cs, Shiga toxin inh)
CC1(C)CC(=O)C(C=NCCN2CCN(C3CC(=O)N(c4ccc(Br)cc4)C3=O)CC2)=C(O)C1 (stereo not drawn)	Pf growth 96h 13.1µM
O=C(N/C(=C/c1ccccc1)C(=O)N1CCCCCC1)c1ccccc1	none
Cn1c(=O)c2c(nc(NC(Cc3ccccc3)C(=O)O)n2Cc2ccccc2)n(C)c1=O (stereo not drawn)	Pf growth 48h 6.6µM
CCN(CC)c1ccc(/C=N/NC(=O)c2ccc(Br)o2)cc1	Cycloheximide cs 33, Shiga toxin inh 38, Pf growth 96h inconclusive
O=C(CSc1ccc(F)cc1)N1CCC(c2nc3ccccc3s2)CC1	Pf growth 48h inconclusive
CCCCOC(=O)c1ccc(OC(=O)c2cccnc2)cc1	Cycloheximide cs 24, Shiga toxin inh 33
C[C@@H](C(=O)Nc1ccc2c(c1)OCCO2)n1nnc2ccccc2c1=O	Cycloheximide cs 44.9, Shiga toxin inh 106.7
C/C=C\C1=CCCC1Nc1ncnc2ccc(-c3c(C)noc3C)cc12 (stereo not drawn)	none (no result: Pf growth 48h, Pf growth 96h)
CC1CCN(C(=O)C2CCN(C(=O)c3ccc(C(C)(C)C)cc3)CC2)CC1	none
O=C(Nc1nccs1)c1ccccn1	Cycloheximide cs 66.7, Shiga toxin inh 96.9, Pf growth 96h inconclusive
CC1(C)CC(NC(=O)C2CCC(=O)N(Cc3ccccc3F)C2)CC(C)(C)C1 (stereo not drawn)	Cycloheximide cs 25.8, Shiga toxin inh 57.5, Pf growth 48h inconclusive
Clc1nnc(NN=C2CCCC2)c2ccccc12	none
